Common to all, as to experiment: NCI-60 one-dose screen, 48 h (100 = growth as untreated, 0 = no growth, -100 = all killed)
Holding throughout (conditions): 10 µM unless noted

Experiment [1] relates to DU-145 prostate.
In experiment [2] the test system is K-562 leukemia.
For experiment [3], the system named is MALME-3M melanoma.
The test system of experiment [4] is MDA-MB-231 breast.
In experiment [5] the test system is RXF 393 renal.
In experiment [6] the test system is SF-268 CNS.
Experiment [7] relates to SF-295 CNS.
In experiment [8] the test system is SF-539 CNS.
Experiment [9] concerns UACC-257 melanoma.
The test system of experiment [10] is M14 melanoma.
Experiment [11] concerns HCT-15 colon.
Experiment [12] concerns HT29 colon.
The test system of experiment [13] is SNB-75 CNS.
The subject of experiment [14] is SNB-19 CNS.
Experiment [15] concerns U251 CNS.
Experiment [16] concerns PC-3 prostate.
The subject of experiment [17] is SK-MEL-5 melanoma.
In experiment [18] the test system is UACC-62 melanoma.
Experiment [19] deals with LOX IMVI melanoma.
The subject of experiment [20] is SK-MEL-28 melanoma.

The panel holds about 83,000 compounds, 20% with a hit somewhere; the sample as a whole holds those more often.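 A percent growth of 40 corresponds to 60% growth inhibition; 0 means no net growth; -100 means all cells died. Active threshold: below 10.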 Unmarked numbers belong to inactive results. Active and inactive are the calls of the source.

Consider `COc1ccc2occ(C3=C(c4c[nH]c5ccccc45)C(=O)N(O)C3=O)c2c1`, for which the growth in experiment [1] was 102%; in experiment [2], 87.3%; in experiment [3], 112%; in [4], 69%; in experiment [5], 107%; in [6] it was 91.8%. Further, the growth was 105% in experiment [7]; 102% in experiment [8]; 99% in experiment [9]; 94.2% in [10]; 100% in experiment [11]; 99.7% in [12]. For the same compound, the growth in experiment [13] is 99.7%; in experiment [14] it was 91.8%; in experiment [15], 91.7%; in experiment [16] it was 81.3%; in [17], 92.7%; in experiment [18] it was 80.2%. The values for the growth in experiment [19] and in experiment [20] were 58.4% and 114%, respectively.

`CC/C=C\C/C=C\C[C@H](O)C/C=C1/C(=O)C=C[C@@H]1C/C=C\CCCC(=O)O`: the growth is 35.4% in experiment [1]; 10.5% in experiment [2]; 47% in [3]; 25.6% in [4]; 68.5% in experiment [5]; 53.9% in experiment [6]. For the same compound, the growth was 86.2% in experiment [7]; 32.7% in experiment [8]; 31.3% in experiment [9]; 14.3% in experiment [10]; 48% in [11]; 12.6% in experiment [12]. The growth in [13] was 80.7%; in experiment [14] it was 44.3%; in experiment [15], -27.9% (active); in experiment [16], 30.1%; in experiment [17], 20.7%; in experiment [18], -43.4% (active). For the same compound, the growth is -10.1% (active) in experiment [19] and 17.5% in [20].

In the case of `COc1cc(-c2nc(N3CCN(C)CC3)c3ccccc3n2)cc(OC)c1OC`, the growth was 82.4% in experiment [1]; 44.8% in experiment [2]; 63.8% in [3]; 61.2% in experiment [4]; 51.4% in [5]; 56.8% in experiment [6]. The growth in experiment [7] was 28.6%; in experiment [8], 39.3%; in experiment [9], 58.2%; in experiment [10], 42%; in experiment [11], 56.9%; in experiment [12], 49.5%. Further, the growth in experiment [13] is 15.7%; in experiment [14], 85.2%; in experiment [15], 60.2%; in experiment [16] it was 52.8%; in experiment [17], 47%; in experiment [18] it was 18.2%. The growth is 44.3% in experiment [19] and 59.5% in experiment [20].

As to `Cc1cc(NCCCCNc2ccnc3cc(Cl)ccc23)nc(Nc2ccc(C(=O)N3CCCC3)cc2)n1`, the growth in experiment [1] is 48.3%; in [2] it was -24.6% (active); in experiment [3] it was -70.4% (active); in experiment [4], -22.2% (active); in experiment [5], 32.4%; in experiment [6], 15.7%. In addition, the growth in [7] was 3.67% (active); in [8] it was -68.6% (active); in experiment [9], -70.6% (active); in experiment [10], -73.9% (active); in experiment [11], 7.18% (active); in [12], -2.28% (active). Moreover, the growth is -9.47% (active) in [13]; 30.5% in experiment [14]; -7.46% (active) in experiment [15]; 35.6% in [16]; -100% (active) in experiment [17]; -33.6% (active) in experiment [18]. Moreover, the growth in experiment [19] is -90.9% (active); in [20], -72.8% (active).

For `COc1cc(-c2nn(-c3ccccc3)cc2-c2ccnc(NCCNS(=O)(=O)c3ccc(Cl)cc3)n2)ccc1Cl`, the growth in experiment [1] was 50.7%; in [2], 27.7%; in experiment [3] it was 70%; in [4] it was 53.5%; in experiment [5], 34.9%; in [6], 41.2%. Also, the growth in [7] is 30.6%; in experiment [8], 60.3%; in [9], 34.8%; in [10] it was 24.3%; in [11] it was 30.3%; in experiment [12] it was 11.3%. Further, the growth is 49.1% in experiment [13]; 49.9% in experiment [14]; 28.4% in experiment [15]; 18.3% in experiment [16]; 32.6% in experiment [17]; 41% in experiment [18]. Also, the growth in experiment [19] is 32.3%; in [20], 49.2%.

Regarding `Cc1occc1-c1n[nH]c(=S)n1N1C(=O)CSC1=S`, the growth in experiment [1] is 108%; in experiment [2], 103%; in experiment [3], 98%; in [4], 101%; in experiment [5] it was 112%; in [6], 97%. In addition, the growth was 101% in [7]; 98.5% in experiment [8]; 109% in experiment [9]; 102% in experiment [10]; 101% in [11]; 105% in [12]. Further, the growth is 80.9% in experiment [13]; 97% in [14]; 100% in experiment [15]; 97.2% in experiment [16]; 101% in experiment [17]; 91.4% in [18]. Also, the growth in experiment [19] is 94.1%; in experiment [20], 106%.

Regarding `COC(=O)[C@]12CC[C@@H](C)[C@H](C)[C@@H]1C1=CC[C@@H]3[C@@]4(C)C(C=O)=C[C@@](C)(COC(=O)c5ccco5)C4=CC[C@@]3(C)[C@]1(C)CC2`, the growth in experiment [1] is 10.7%; in experiment [2], 11.1%; in experiment [3], -43.5% (active); in experiment [4], -8.21% (active); in experiment [5] it was -56.3% (active); in [6], -10.9% (active). Moreover, the growth was 11.7% in experiment [7]; -15.3% (active) in experiment [8]; -34.6% (active) in experiment [9]; -33.9% (active) in [10]; -31.9% (active) in experiment [11]; -0.473% (active) in experiment [12]. Besides, the growth in [13] was 20%; in experiment [14] it was 36.5%; in [15] it was -4.29% (active); in [16], 14.1%; in experiment [17], -87.1% (active); in experiment [18] it was -11.1% (active). In addition, the values for the growth in experiment [19] and in experiment [20] were -86.3% (active) and -45.5% (active), respectively.

Take `CCc1ccccc1-n1c(-c2ccc(Cl)cc2)cc(-c2ccc(OC)cc2)c(C#N)c1=O`: the growth in [1] is 94.6%; in experiment [2] it was 101%; in [3], 148%; in experiment [4], 92.7%; in experiment [5], 97.5%; in [6] it was 93.4%. Further, the growth is 93.2% in experiment [7]; 102% in experiment [8]; 112% in experiment [9]; 93.4% in [10]; 99.6% in [11]; 103% in [12]. For the same compound, the growth is 93% in experiment [13]; 105% in [14]; 114% in [15]; 84.1% in experiment [16]; 101% in experiment [17]; 89.1% in experiment [18]. Further, the growth was 89.6% in [19] and 109% in experiment [20].
